Laboratory results reported in PubChem BioAssay AID504334 (NMMLSC, 2011).

Experiment: yeast AGP1-GFP fluorescence change, single-dose confirmation – cell-based, flow cytometry, S. cerevisiae, cherry pick set 3 (AID 504334);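 further: median GFP fluorescence per well by flow cytometry over the all cells gate; ratio of sample to mean DMSO control signal so DMSO = 100% not 0%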
Conditions: S. cerevisiae AGP1-GFP strain, 3 h, at 10 µM, stronger effect = higher value;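 active means response relative to DMSO over 150%; inconclusive means yeast strain with under 70 recorded events; inactive means the rest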

Percent response vs DMSO, inactive:
Cc1ccc2nc(-c3ccc(NC(=O)c4cccnc4)cc3)oc2c1 93.8%
COc1ccc(OC)c(Nc2nc(NCCC(C)C)nc(N)c2[N+](=O)[O-])c1 98.4%
CCC(=O)Nn1cnc2c(c1=O)C1(CCCCC1)Cc1ccccc1-2 102%
Cc1ccc(NN2C(=O)C=C(c3ccccc3)C2=O)cc1 92.8%
COc1ccc(N/C(C)=C/C(=O)c2ccccc2)cc1 98.4%
CCOC(=O)CS(=O)(=O)c1nc(-c2ccccc2)cc(C(F)(F)F)n1 122%
CCCOCc1ccc(O)c2ncccc12 99.8%
COc1ccc(NC(=O)O/N=C2/CCCc3ccc(OC)cc32)cc1 95.8%
Nc1ncnc(Nc2cc(Cl)cc(Cl)c2)c1[N+](=O)[O-] 98.8%
COc1ccc(NC(=O)ON=C2c3ccccc3-c3ccccc32)cc1 98.1%
CC(=O)Nn1cnc2c(c1=O)C1(CCCCC1)Cc1ccccc1-2 104%
CC(=O)NC(C)c1cc(Cl)c2cccnc2c1O (centres undefined) 102%
C=CCNc1nc(N)c([N+](=O)[O-])c(Nc2ccccc2OC)n1 95.4%
COC(=O)c1cc(=O)c2cccc(OC)c2[nH]1 99.4%
O=C(Nc1ccccc1)O/N=C1\CCCCC1c1ccc([N+](=O)[O-])cc1[N+](=O)[O-] (centres undefined) 102%
OCc1ccnc2c(O)cccc12 100%
CS(=O)(=O)Oc1ccc(Br)c2cccnc12 96.4%
C/C(=N\NC(=O)c1cccc2ccccc12)c1cccnc1 99.4%
Cc1ccc(C(=O)Nc2nc(-c3ccccn3)cs2)o1 102%
CCc1c(C)nc2c(OC)cccc2c1Cl 99.4%
Cc1ccc2c(Cl)cc(Cl)c(OCC(=O)O)c2n1 109%
Cc1ccc(C(=O)/C=C/Nc2cccc(O)c2)cc1 96.8%
CC(=O)Nc1ccc(-c2nc3cc(Cl)ccc3o2)cc1 96.1%
C[n+]1cccc2c(Br)ccc([O-])c21 100%
O=C(Nc1ccccc1)O/N=C1/CCCc2occc21 94.4%
COc1ccc(OC)c2c(=O)cc(C(=O)O)[nH]c12 102%
Cc1cn2c(N)c(C=C3C=C(Cl)C(=O)C(Cl)=C3)c(=O)nc2s1 101%
Cc1nc(Nc2ccc(Cl)cc2)c(C#N)c(=O)[nH]1 101%
Oc1c(I)cc(Cl)c2cccnc12 100%
O=C(N/N=C/c1ccccc1F)c1cccc2ccccc12 101%
COc1ccccc1-c1cc(C(F)(F)F)nc(S(C)(=O)=O)n1 130%
CNc1nc(N)c([N+](=O)[O-])c(Nc2ccccc2OC)n1 89.8%
Cn1c(=O)c2c(n3cnnc13)-c1ccccc1CC21CCCC1 104%
O=C(Nc1ccc(-c2nc3ccccc3o2)cc1)c1cccnc1 100%
Nc1cc(C(=O)O)c(N)c2c1C(=O)c1ccccc1C2=O 102%
CCC(C)Nc1nc(N)c([N+](=O)[O-])c(Nc2cc(OC)ccc2OC)n1 (centres undefined) 98.8%
Cc1cccc(Nc2cc(=O)[nH]c(=O)[nH]2)c1C 99.4%
Cc1cc(C)c(NC(=O)CC(=O)c2ccccc2)c(Cl)c1 99.4%
O=C(O)c1ccccc1-c1ccccc1C(=O)Nc1ccc(-c2nc3cc(Cl)ccc3o2)cc1 103%
